Out of some 16,000 compounds screened, about 4,000 (25%) were called active. Another 26% or so got no clear call; they are omitted. The call rests on the fitted dose curve; in most records, active means well fitted curve in the direction sought with a large enough effect; inconclusive means small, poorly fitted or top-dose-only effect, or effect the other way; inactive means no such curve, though single readings can be large or run the other way. The list is a sample of the results.
target: Cytochrome P450 2C9 (Homo sapiens) (UniProt P11712); experiment: Cytochrome panel assay with activity outcomes; settings: recombinant CYP, pro-luciferin dealkylation, luminescence, p450-cyp2c9; series mostly up to 57.1 µM; activity, negative = inhibition: at the top concentration
Sequence (P11712 whole entry, looked up): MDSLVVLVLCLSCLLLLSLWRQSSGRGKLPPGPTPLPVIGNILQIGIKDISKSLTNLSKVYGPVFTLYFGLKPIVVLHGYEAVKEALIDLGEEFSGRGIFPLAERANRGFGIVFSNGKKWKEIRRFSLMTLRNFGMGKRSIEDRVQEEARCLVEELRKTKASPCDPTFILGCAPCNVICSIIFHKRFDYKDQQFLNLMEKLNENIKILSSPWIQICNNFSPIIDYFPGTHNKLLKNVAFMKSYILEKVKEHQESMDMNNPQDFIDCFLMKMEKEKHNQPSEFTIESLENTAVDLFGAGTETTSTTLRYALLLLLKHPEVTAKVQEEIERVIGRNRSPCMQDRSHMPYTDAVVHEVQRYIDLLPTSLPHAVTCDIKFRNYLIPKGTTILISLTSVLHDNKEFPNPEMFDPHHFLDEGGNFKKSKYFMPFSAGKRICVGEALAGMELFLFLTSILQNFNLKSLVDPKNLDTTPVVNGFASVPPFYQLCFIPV
On the % scale 0 is the no-effect control and ±100 the full control effect.

activity, negative = inhibition, inactive:
Cc1cccc(CNc2cc(-c3ccccc3CN(C)C)ncn2)c1 -2.61% [at 2.29 µM]
Cn1nnnc1SCc1ccccc1[N+](=O)[O-] -16.4%
O=C(c1cccc(F)c1)N1CCC2(CC1)CN(c1cccc(-c3ccccc3)c1)C2 -14.6%
CC(=O)OC[C@@H]1O[C@H](C/C=N\O[C@@H]2O[C@H](COC(C)=O)[C@@H](OC(C)=O)[C@H](OC(C)=O)[C@H]2OC(C)=O)C=C[C@@H]1OC(C)=O 4.96% [at 11.4 µM]
CN(C)c1ccc(-c2nc(NCCN3CCOCC3)c3ccccc3n2)cc1 10.3% [at 2.29 µM]
c1ccc2c[n+](Cc3ccnc4ccccc34)ccc2c1 -6.16% [at 11.4 µM]
COc1ccccc1N1CCN(Cc2cc(=O)n3ccsc3n2)CC1 32.3%
COc1ccc(-n2nnnc2SCC(=O)Nc2ccccc2)cc1 -16.3%
Cc1noc(C)c1-c1ccc2ncnc(NCCN3CCOCC3)c2c1 -1.53% [at 2.29 µM]
CN(C)C(=O)c1ccc(-c2cncnc2NCCc2cnc[nH]2)cc1 -10.2% [at 2.29 µM]
CC(=O)c1cc2c(cc1NC(=O)CCCC(=O)O)OCO2 0.864%
Cc1ccn2cc(CSc3ccccc3N)nc2c1 -1.78%
C/C(Cn1nc([N+](=O)[O-])cc1C)=N\NC(=O)c1ccc(O)cc1O 8.73%
CCOC(=O)C1=C(N)Oc2ccc(Br)cc2[C@@H]1[C@@H](C#N)C(=O)OCC 4.51%
O=c1ccnc(SCc2ccc(Cl)cc2)[nH]1 -29.9% [at 11.4 µM]
O=C(N[C@@]1(C(=O)O)C[C@@H]1c1ccccc1)c1ccccc1 5.78% [at 11.4 µM]
CN(C(=O)c1c(O)c2ccccc2n(C)c1=O)c1ccccc1 -11.7%
CCOCC(=O)Nc1c(C(=O)Nc2ccccc2OC)oc2ccccc12 -15.3%
CC1(C)[C@@H]2CC[C@]1(C)[C@@H](OC(=O)CSC#N)C2 -16.1% [at 11.4 µM]
O=C(O)[C@@H]1[C@@H](C(=O)Nc2ccccc2)[C@@H]2C=C[C@@H]1O2 12.3% [at 11.4 µM]
NC[C@H]1O[C@H](n2cnc3c(N)ncnc32)C[C@@H]1O 11.4% [at 11.4 µM]
Cc1cc(C(=O)NCc2ccccc2)no1 -34.4%
Cc1nc2cnc(N3CCN(C)CC3)nc2n(Cc2cccs2)c1=O 10.7%
O=C(CN1CCN(Cc2ccccc2)CC1)c1ccc(Br)cc1 -28.3%
Cc1ccc(S(=O)(=O)N=Nc2c(O)[nH]c3cc(O)c(C(=O)O)cc23)cc1 3.49% [at 11.4 µM]
COc1ccc2[nH]cc(CCNc3cc(-c4cccnc4)ncn3)c2c1 -3.3% [at 2.29 µM]
CC(=O)N1CCC2(CCN(Cc3nccs3)CC2)CC1 -7.1%
Cc1nc(SCC(=O)NCCc2ccc(Cl)cc2)nc(C)c1C -28%
O=C(c1ccc2c(c1)OCCO2)C1CCN(S(=O)(=O)c2ccccc2F)CC1 -25.3%
Cc1ccc(S(=O)(=O)NC(=O)NN2C[C@H]3CCC[C@@H]3C2)cc1 16.2% [at 25.6 µM]
CC(=O)O[C@H]1C2=CO[C@H](C)[C@H]3[C@H]4C5=C([C@H](O)[C@H]6O[C@@H]6C5=O)[C@H](O[C@H]4C)[C@@]23C(=O)[C@H]2O[C@@H]21 19.9% [at 11.4 µM]
N[C@@H](Cc1cnc[nH]1)C(=O)O 22.8%
Clc1ccc2c(NC3CCC(N4CCCCC4)CC3)ccnc2c1 (stereo not drawn) 10.6% [at 11.4 µM]
O=C(O)C12CC3(C(=O)O)CC(C(=O)O)(CC(C(=O)O)(C1)C3=O)C2=O -3.16% [at 11.4 µM]
CCOc1ccccc1Nc1ccc(N)cc1S(=O)(=O)O -6.23% [at 11.4 µM]
COC(=O)N1CCC2(CCCN(C(=O)Nc3cccc(F)c3)C2)CC1 19.8%
CC(C)CSC[C@@H]1O[C@H](n2cnc3c(N)nccc32)[C@H](O)[C@@H]1O 3.85% [at 11.4 µM]
CC(C)NC(=O)N1CCCC2(CCN(C(=O)c3ccncc3)CC2)C1 17%
CCc1cc2c(nc1CC)CCN(CC/C(C)=N/OCC[C@@H]1C=C[C@H](OC(C)=O)[C@H](COC(C)=O)O1)C2 -1.15% [at 11.4 µM]
COc1cnc(NS(=O)(=O)c2ccc(N)cc2)nc1 -9.19% [at 25.6 µM]
Cc1cc(C)c(-c2cc([C@H](C)O/N=C\[C@@H](C)[C@H](OCc3ccccc3)C(C)C)on2)c(C)c1 -7.67% [at 11.4 µM]
Cc1c(Cl)c(S(N)(=O)=O)cc(S(N)(=O)=O)c1NC(=O)c1ccc(Cl)cc1 -6.54% [at 11.4 µM]
O=C(O)c1cc2cc(Cc3cccnc3)ccc2o1 0.178%
C/C(=N\NC(=O)COc1ccc([N+](=O)[O-])cc1)C(C)(C)C -13.3%
COc1cc(OC)c(C2C(C(=O)O)c3ccccc3C(=O)N2C)cc1OC (stereo not drawn) -22.7%
CCCCc1c(O)nc(SCCN(C)C)n(-c2ccccc2)c1=O -4.69%
Cc1ccc(S(=O)(=O)NC(CC(C)C)C(=O)Oc2ccc3c4c(c(=O)oc3c2)CCC4)cc1 (stereo not drawn) -27.3%
COc1ccc(C(=O)N2CCC3(CCN(Cc4ccccc4OC)CC3)CC2)cc1 11.6%
C#CCCCO/N=C1/[C@H]2O[C@@H]2[C@@H](O)[C@H]2[C@H]1CCn1c(=O)n(C)c(=O)n12 4.28% [at 11.4 µM]
Clc1ccccc1-c1ccc2ncnc(NCCN3CCOCC3)c2c1 24.6% [at 2.29 µM]
CC(=O)CCCCn1c(=O)c2c(ncn2C)n(C)c1=O -1.76% [at 25.6 µM]
c1ccc2nc(C3=NCCN3)cnc2c1 16.2%
c1ccc2oc(C3=NCCN3)cc2c1 6.13%
OC[C@H]1O[C@H](n2cnc3c(NC4CCCC4)nc(Cl)nc32)[C@@H](O)[C@@H]1O -9.28%
Cc1ccc(OC(=O)c2cccc(C(=O)Oc3ccc(C)cc3)n2)cc1 -49.8%
CC(=O)N1CC2(CC2)CC1c1ccccc1 (stereo not drawn) 8.15%
CC(C)(C)NC(=O)C(c1ccccn1)N(C(=O)C1CSC(=O)C1)c1ccc(F)cc1 (stereo not drawn) -13.1%
C[N+](C)(C)CCCCCNCC12CC3CC(CC(C3)C1)C2 -2.76%
Cc1cc2c(cc1C)NC(c1nc3ccccc3[nH]1)C1=C(CC(C)(C)CC1=O)N2 (stereo not drawn) -6.82%
CCCn1c(=O)c2[nH]c(-c3ccc(OCC(=O)NCCN)cc3)nc2n(CCC)c1=O -17.5%
CN(Cc1ccco1)c1cc(-c2cccnc2)ncn1 2.79% [at 2.29 µM]
Nc1nc(Cl)cc(NCCO)n1 2.74% [at 11.4 µM]

AC50, active:
Cc1ccc(-c2ccc(/C=N/NC(=S)Nc3ccccc3)o2)cc1[N+](=O)[O-] 3.98 µM
COc1ccc(NC(=O)COC(=O)c2c3c(nc4ccccc24)CCCC3)cc1 7.08 µM
CSC1=N/C(=C\c2ccc(Br)o2)C(=O)S1 39.8 µM
O=C(NCCO[N+](=O)[O-])c1cccnc1 2 µM
O=c1c2ccccc2nc(-c2ccc(Br)cc2)n1Cc1ccccc1 2.51 µM
CC(=O)c1cc(CC=C(C)C)c(O)cc1O 2.51 µM
COc1ccccc1N1CCN(C(=O)C(NS(=O)(=O)c2cccs2)c2ccccc2)CC1 (stereo not drawn) 11.2 µM
COCCCCC(=NOCCN)c1ccc(C(F)(F)F)cc1 3.98 µM
CCOC(=O)c1c(NC(=S)Nc2ccccc2)sc2c1CCN(CCc1ccccc1)C2 0.282 µM
Cc1ccc(CSc2nnc3c(n2)OC2(Nc4ccccc4-3)C(=O)Nc3ccc(F)cc32)cc1 (stereo not drawn) 8.91 µM
COC(=O)[C@@]1(Cc2ccc(F)cc2)[C@H]2c3cc(C(=O)N(C)C)n(Cc4ccc(C)c(F)c4F)c3C[C@H]2CN1C(=O)c1ccccc1 25.1 µM
C/C(=N\NC(=O)c1ccncc1)c1ccc2ccccc2c1O 0.1 µM
Cc1nn(C(C)(C)C)c(OC(=O)c2ccco2)c1Sc1ccccc1 10 µM
COC(=O)[C@@]1(Cc2ccc(OC)cc2)[C@H]2c3cc(C(=O)N4CCCC4)n(CCc4c[nH]c5cc(F)ccc45)c3C[C@H]2CN1C(=O)c1ccccc1 3.16 µM
C#CCN1C(C)=C(C(=O)OC)[C@@H](c2cccc([N+](=O)[O-])c2)C(C(=O)OCC)=C1C 0.316 µM
C[C@@H](C(=O)NCCc1c[nH]c2ccccc12)[C@H]1C[C@]1(C)[C@H](NC(=O)OCc1ccccc1)c1ccccc1 0.631 µM
O=C(c1cnc(-c2ccccc2)s1)c1ccc(Cl)cc1Cl 20 µM
CCN(CC)S(=O)(=O)c1cc(C(=O)Nc2ccncc2)ccc1Cl 0.141 µM
C#C[C@@]1(OC(C)=O)CC[C@@H]2[C@@H]3CCC4=C[C@@H](OC(C)=O)CC[C@H]4[C@H]3CC[C@]21C 15.8 µM
CC(Oc1ccc(-c2ccccc2)c(F)c1)c1ccn(S(=O)(=O)c2ccc(Cl)cc2)n1 (stereo not drawn) 7.08 µM
Cc1ccccc1NC(=S)NC(=O)c1cc(-c2ccccc2)nc2ccccc12 3.55 µM
CN(C)c1ncc2nc(CCc3ccccc3)c(=O)n(C3CC3)c2n1 12.6 µM
COc1ccc(-c2ccc(=N)n(CCCC(=O)O)n2)cc1 3.16 µM
CC1(C)CC(=O)c2c(Cc3ccccc3)n[nH]c2C1 14.1 µM
CCOc1cc(C2CC(=O)c3c(ccc4ccccc34)N2)ccc1O (stereo not drawn) 3.16 µM
CCc1ccc(Nc2ncccc2C#N)cc1 17.8 µM
c1ccc(-c2nc(-c3cccs3)[nH]c2-c2ccccc2)cc1 6.31 µM
Cc1cc(C)c(S(C)(=O)=O)c(Oc2ccc(C(C)(C)C)cc2)n1 7.08 µM
COC(=O)CSc1ccc2nnc(-c3ccc(F)cc3)n2n1 10 µM

AC50, inactive:
c1ccc2c(c1)CCCc1cc(NCCN3CCOCC3)nnc1-2
Cc1nc2cnc(N(C)C)nc2n(-c2ccccc2)c1=O

Source: PubChem BioAssay AID1851 (National Center for Advancing Translational Sciences (NCATS), 2009)
